# Assay outcomes: PubChem BioAssay, National Center for Advancing Translational Sciences (NCATS)
# Tb PGK inh: inhibitors of T. brucei phosphoglycerate kinase. PGK/GAPDH coupled, Kinase-Glo luminescence, 60 min. Potency, µM (doses to about 57.5 µM), inactives show at the top dose activity change, negative = inhibition, usual class: inhibitors. 380,000 tested, 0.043% active. P07378. AID 602233; note: potency is the fitted concentration of half-maximal effect; % is set by controls: 0 for no effect and ±100 for the full control effect; nearly all actives have a fitted effect of over 60% in size
# Target sequence (P07378 whole entry, looked up): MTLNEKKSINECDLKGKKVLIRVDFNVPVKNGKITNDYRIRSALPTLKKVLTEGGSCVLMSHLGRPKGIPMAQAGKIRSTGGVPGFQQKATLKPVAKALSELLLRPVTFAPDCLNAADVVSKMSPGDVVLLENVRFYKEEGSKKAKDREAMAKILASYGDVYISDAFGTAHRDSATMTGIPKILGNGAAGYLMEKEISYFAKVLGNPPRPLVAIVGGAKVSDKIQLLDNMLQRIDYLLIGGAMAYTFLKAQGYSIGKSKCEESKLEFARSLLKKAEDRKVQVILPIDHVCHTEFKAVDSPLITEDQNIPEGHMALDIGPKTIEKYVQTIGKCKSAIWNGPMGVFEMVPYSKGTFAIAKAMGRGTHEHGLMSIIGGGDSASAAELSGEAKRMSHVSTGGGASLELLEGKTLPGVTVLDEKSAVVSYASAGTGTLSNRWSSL
#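 Luminescent ATP detection (Kinase-Glo Plus) follows a 60-minute room-temperature incubation, with wells lacking PGK as controls. Buffer: 100 mM TEA (pH 7.6), 5 mM MgCl2, 0.01% Tween-20. Coupling enzyme GAPDH (100 nM final) supplies unstable 1,3-BPG in-well.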
# FEN1 inhibitor: human FEN1 inhibition; P39748; Recombinant FEN1 flap cleavage, fluorescence, 15 min; Potency, µM (highest dose often 114 µM), without a hit: at the highest dose activity change, negative = inhibition, usual class: inhibitors; 390,000 tested, 0.35% active; AID 588795; note: potency is the fitted concentration of half-maximal effect; % is set by controls: 0 for no effect and ±100 for the full control effect; nearly all actives have a fitted effect of over 65% in size
# Target sequence (P39748 whole entry, looked up): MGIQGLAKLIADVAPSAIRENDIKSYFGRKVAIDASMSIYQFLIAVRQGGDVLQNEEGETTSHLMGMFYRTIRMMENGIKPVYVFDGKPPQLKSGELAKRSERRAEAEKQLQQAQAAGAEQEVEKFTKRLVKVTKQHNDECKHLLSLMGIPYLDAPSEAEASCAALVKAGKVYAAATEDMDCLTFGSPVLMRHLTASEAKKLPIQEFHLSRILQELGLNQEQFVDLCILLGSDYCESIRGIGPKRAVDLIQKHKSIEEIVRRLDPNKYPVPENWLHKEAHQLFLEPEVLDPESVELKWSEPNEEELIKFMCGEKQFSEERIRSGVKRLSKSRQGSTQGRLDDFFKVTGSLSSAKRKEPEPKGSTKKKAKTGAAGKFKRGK
#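 In this screen, 50 nM flap DNA substrate was added to 10 nM FEN1 pretreated with compound for 15 min at room temperature; cleavage was followed with reads at 0 and 15 min, and Hill fitting gave concentration–response parameters.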
# PI5P4K alpha inh: PI5P4K alpha (human) kinase inhibition | P48426 | PI5P4Kalpha enzyme, ADP-Glo luminescence, 60 min; hits give low values | max response, % | 330,000 tested, 1.2% active | AID 652105; active = max response of -50% or lower; inconclusive = between -30% and -50%; inactive = -30% or higher; note: value at the top dose of about 77 µM; % is set by controls: 0 for no effect and ±100 for the full control effect
#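 Reactions run in 0.038 M HEPES pH 7.4, 0.28 mM EGTA, 0.1% CHAPS and 5% DMSO, with PI5P4Kalpha, substrate, compound and 5 microM ATP final, one hour at room temperature. Readout is ADP-Glo luminescence.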
# WRN inhibitor: inhibitors of human WRN helicase; Q14191; WRN helicase unwinding, fluorescent forked duplex, kinetic; Potency, µM (highest dose often 114 µM), for inactives: at the top dose activity change, negative = inhibition, actives largely listed as inhibitors; 360,000 tested, 0.46% active; note: potency is the fitted concentration of half-maximal effect; % is set by controls: 0 for no effect and ±100 for the full control effect; nearly all actives have a fitted effect of over 55% in size
#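 Fluorescence dequenching readout, ex 525 nm/em 598 nm, kinetic mode: forked duplex DNA (100 nM final) with adjacent fluorophore and quencher unwound by WRN (20 nM final) with 2 mM ATP. Compound preincubation 15 min, room temperature.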
# Tb PFK inh-1: T. brucei PFK enzyme inhibition; 330,000 tested, 0.17% active; O15648; Potency, µM (titrated, usually from 57.5 µM), without a hit: at the highest dose activity, negative = inhibition, actives largely listed as inhibitors; T. brucei PFK, ADP-Glo luminescence;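 note: potency is the fitted concentration of half-maximal effect; 0% = uninhibited 1x PFK enzyme wells and -100% = no-enzyme wells; nearly all actives have a fitted effect of over 60% in size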
#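 Compounds were pin-transferred as a titration series up to 57 uM into substrate buffer (0.5 mM F6P, 0.1 mM ATP, pH 8.0), then 1.25 nM PFK was added and reactions ran 45 min before ADP-Glo detection.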
# TDP1 block: TDP1 (human) enzyme inhibition. 350,000 tested, 0.28% active. recombinant TDP1, AlphaScreen DNA substrate cleavage. Q9NUW8. Potency, µM (doses to about 130 µM), inactives show at the top dose activity change, negative = inhibition, most hits filed as inhibitors. AID 485290; note: potency is the fitted concentration of half-maximal effect; % is set by controls: 0 for no effect and ±100 for the full control effect; nearly all actives have a fitted effect of over 40% in size
#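 E. coli-derived human Tdp1, 1 nM final. Cpd preinc 15 min RT; substrate 15 nM final, 5 min RT; AS bead mix 10 ug/ml final, 10 min RT. Signal loss = tyrosine-FITC cleavage. No-enzyme wells = max signal.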
# Tb PFK KinaseGlo: inhibits T. brucei PFK measured by ATP depletion; Tb PFK enzyme, ATP depletion, Kinase-Glo Plus luminescence; shares compounds with Tb PFK inh-1; 1,100 tested, 47% active; AID 504636; Potency, µM (top dose mostly 57.5 µM), for inactives: top-dose inhibition; calls by dose curve; note: potency is the fitted concentration of half-maximal effect; nearly all actives have a fitted effect of over 60% in size
# Tb PFK inh-2: validation of T. brucei phosphofructokinase inhibitors. shares compounds with Tb PFK inh-1. purified T. brucei PFK, ADP-Glo luminescence, 45 min. Potency, µM (top dose mostly 57.5 µM), for inactives: at the top dose activity change, negative = inhibition, actives largely listed as inhibitors. 1,100 tested, 41% active. AID 504637;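 note: potency is the fitted concentration of half-maximal effect; plate controls were full PFK enzyme control for no effect and no enzyme control for full effect; nearly all actives have a fitted effect of over 60% in size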
# * marks the source's active call; other numbers are inactive results; i = inactive; u = inconclusive; x = no result given; [ ] = remark or other dose. Shown are actives, neighbours in structure and some others; about 1.5% of the full set was active somewhere. Unless noted, calls come from the whole dose curve; as a rule, active = well fitted curve in the direction sought with a large enough effect; inconclusive = small, poorly fitted or top-dose-only effect, or another doubt; inactive = no such curve, though single readings can be large; an effect the other way counts as inactive or inconclusive.
SMILES,Tb PGK inh,FEN1 inhibitor,PI5P4K alpha inh,WRN inhibitor,Tb PFK inh-1,TDP1 block,Tb PFK KinaseGlo,Tb PFK inh-2
CCn1c(O)c(C=NCc2ccccc2)c(=O)[nH]c1=S,5%,-9%,2,-4%[57.1 µM],0%,1%,x,x
COc1cc2c(cc1OC)CN(c1ccc([N+](=O)[O-])c(C(F)(F)F)c1)CC2,i,u,-6,-26%,u,5%,u,u
Clc1ccc(CNc2cnccn2)cc1Cl,0%,-2%,2,0%,6.7µM*,x,5.4µM*,9.5µM*
COc1ccc(OC)c(CC(=O)O)c1,-7%,-15%,x,-8%,-1%,2%,x,x
CN(c1ccccc1)c1ccc(/C=C/[N+](=O)[O-])cc1,-2%,-8%,-14,u,u,5%,17µM*,24µM*
Cc1cc(C)cc(NC(=S)Nc2ccc(Cl)c(Cl)c2)c1,-10%,2%,5,-17%,9.5µM*,-5%,24µM*,u
CC(=O)OC[C@H](N)C(=O)c1ccccc1,x,x,x,x,x,6%,x,x
N=c1n(CCO)c2ccccc2n1CCOc1ccccc1,-4%,4%,1,10%,24µM*,4%,13µM*,21µM*
Cc1cc(NC(=O)CCl)no1,0%,-2%,1,-12%,0%,5%,x,x
Cc1cccc(C(=O)Nc2ccc3c(c2)C(=O)NC3=O)c1,-3%,2%,0,-9%,u,x,u,30µM*
O=c1cc(-c2ccccc2)oc2cc(O)c(O)c(O)c12,-14%,35µM*,-74*,u,7.6µM*,-3%,2.7µM*,5.4µM*
C/C(=C\c1ccc(N(C)C)cc1)[N+](=O)[O-],-2%,-2%,x,-26%,u,4%,-24%,u
O=c1[nH]c(=S)n(Cc2ccco2)c(O)c1C=NCc1cccs1,-3%,-12%,-69*,u,u,-5%,u,-13%
N#Cc1c(N)nc2c(c1N)CC(CCl)O2 (centres undefined),0%,-10%,20,-12%,u,3%,9%,3%
CC/C=C\C[C@@H](/C=C/C=C\C/C=C\C/C=C\CCCC(=O)O)OO,x,x,x,x,x,3%,x,x
CN1CCN(c2ccc(NC(=O)Oc3ccccc3)cc2)CC1,-8%,2%,-1,6%,-3%,7%,x,x
O=C(COc1ccc(Br)cc1)Nc1ccc(Cl)cc1C(=O)c1ccccc1,-8%,0%,x,x,x,-2%[12.3 µM],x,x
COc1ccc(C(CNC(=O)Cc2ccc(Cl)c(Cl)c2)N(C)C)cc1 (centres undefined),5%,1%,-2,6%,-11%,0%,x,x
O=C(Cc1cc(=O)[nH][nH]1)N/N=C/c1cccc2ccccc12,-10%,11%,u,-4%,-1%,8%,x,x
CC(=O)NC(C)c1ccc(Cl)c(Cl)c1 (centres undefined),-4%,4%,x,-13%,u,6%,21µM*,30µM*
CC(C)(C)n1cccc1/C=C1\C(=O)NC(=O)N(c2ccccc2)C1=O,i,44%,1,-28%,16%,-1%,x,x
COc1ccc(N2C(=O)/C(=C/c3ccc(C)o3)C(=O)NC2=S)cc1,-15%,u,u,u,-10%,x,x,x
CC(=O)C1CCC2C3CCC4CC(C)(O)CCC4(C)C3CCC12C (centres undefined),x,x,x,x,x,8%,x,x
NC1CCC(CC2CCC(N)CC2)CC1 (centres undefined),x,x,x,x,x,7%,x,x
CCCC(C)c1nnc(NC(=O)c2cc(C(=O)OC)cc([N+](=O)[O-])c2)s1 (centres undefined),-1%,-6%,x,-4%,24µM*,0%,6.7µM*,15µM*
SMILES,Tb PGK inh,FEN1 inhibitor,PI5P4K alpha inh,WRN inhibitor,Tb PFK inh-1,TDP1 block,Tb PFK KinaseGlo,Tb PFK inh-2
O=C1Nc2ccccc2C(=O)C1(Cl)Cc1ccccc1 (centres undefined),-2%,6%,-29,45µM*,u,8%,11µM*,13µM*
O=C(CSc1ccc(F)cc1)Nc1ccc2c(c1)C(=O)NC2=O,i,0%,-1,7%,u,-2%,u,u
OCCBr,x,x,x,x,x,5%,x,x
CCOP(=O)(Nc1ccc2oc(=O)c3ccccc3c2c1)OCC,-2%,-18%,237,3%,u,x,8%,21%
Cc1ccc(C(=O)NCc2ccc(Cl)c(Cl)c2)o1,-5%,1%,0,-7%,11µM*,3%,6.7µM*,24µM*
O=C(Nc1cnn(Cc2ccc(Cl)c(Cl)c2)c1)c1nc2ncccn2n1,i,4%,-12,4%,5.4µM*,4%,2.7µM*,5.4µM*
Cc1cc(NC(=O)COC(=O)CSCc2ccc(Cl)c(Cl)c2)no1,-5%,-22%,14,-19%,u,3%,u,u
O=C1c2ccccc2C(=O)C1C(=O)C(c1ccccc1)c1ccccc1,x,x,x,x,x,15%,x,x
CC1CN(S(=O)(=O)c2cc(C(=O)NCc3ccncc3)ccc2Cl)CC(C)O1 (centres undefined),-3%,4%,-3,-7%,u,-6%,u,u
COc1ccccc1NS(=O)(=O)c1cccc(-n2c(O)c(C=Nc3ccccc3C(=O)O)c3ccccc3c2=O)c1,-9%,79µM*,-69*,50µM*,u,4%,-29%,u
NS(=O)(=O)c1cccc(NC(=O)Cc2ccc(Cl)c(Cl)c2)c1,-3%,-5%,1,-7%,6µM*,-1%,3µM*,11µM*
CC(C)(C)c1ccc(OCC(=O)Nc2ccc(Cl)cc2C(=O)c2ccccc2)cc1,x,-18%,x,x,x,-7%[12.3 µM],x,x
COC(=O)c1[nH]c2ccc(C)cc2c1NC(=O)CN1CCCc2ccccc21,-7%,u,-24,-36%,u,-13%,-30%,u
Cc1ccc(NC2=C(NC(=O)c3ccccc3)C(=O)c3ccccc3C2=O)cc1Cl,i,-9%,-52*,-6%,u,9%,u,6.7µM*
NC(=O)c1cc(S(=O)(=O)N2CCN(c3ccc([N+](=O)[O-])cc3)CC2)cs1,-10%,-7%,0,-3%,21µM*,6%,12µM*,27µM*
